A selection: hits, their analogues and other compounds. The true share with any hit is near 2.4%.
D2 ag-1: agonists of human D2 dopamine receptor; HEK293 T-REx D2 cells, calcium flux agonist mode; activation, % at 2 µM; hit rate 0.53% among 340,000;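 active = activation over 3 SD above normal in the single-dose calcium agonist read, cut at about 30% in these data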
Target sequence (P14416 whole entry, looked up): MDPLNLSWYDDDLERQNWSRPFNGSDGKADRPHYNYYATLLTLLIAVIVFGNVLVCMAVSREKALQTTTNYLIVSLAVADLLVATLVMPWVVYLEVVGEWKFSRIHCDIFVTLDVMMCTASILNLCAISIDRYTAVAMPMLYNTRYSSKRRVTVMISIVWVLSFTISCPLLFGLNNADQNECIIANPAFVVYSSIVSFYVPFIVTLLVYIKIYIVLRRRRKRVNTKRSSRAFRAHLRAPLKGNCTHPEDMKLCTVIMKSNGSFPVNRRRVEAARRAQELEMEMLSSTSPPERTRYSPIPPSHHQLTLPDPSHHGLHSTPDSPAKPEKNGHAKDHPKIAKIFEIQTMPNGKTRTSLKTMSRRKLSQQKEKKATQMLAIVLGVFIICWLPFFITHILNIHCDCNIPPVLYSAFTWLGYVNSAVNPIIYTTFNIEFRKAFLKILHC
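In this primary screen, compounds producing a positive calcium signal within 180 s of addition to tetracycline-induced, force-coupled HEK293 Trex D2 cells are flagged; cells are dye-loaded with a no-wash calcium kit beforehand.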
D2 ag-2: activates the human D2 dopamine receptor. P14416. DiscoveRx PathHunter D2 beta-arrestin, luminescence, 90 min; 100% = 57 uM dopamine signal. activation, % (concentration not given with the values). hit rate 0.084% among 360,000. AID 624465; in the data active = activation above about 40%; inconclusive = between about 15% and that limit
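Agonist mode: compounds alone added to overnight-plated D2 PathHunter cells for 90 min at 37 C, with 57 uM final dopamine (EC100) defining full response. Beta-arrestin recruitment detected by chemiluminescent reagent, read after 1 h at ambient temperature.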
D2 antagonist: antagonizes the human D2 dopamine receptor. P14416. AID 485344. hit rate 2% among 340,000. HEK293 TREx D2 cells, calcium flux, dopamine EC80. inhibition, % at 10 µM; in the data active = inhibition above about 30%; inactive = below that, where a call was filed
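HEK293 T-REx D2 cells, tet-induced, calcium dye no-wash. Cpd pintool add, 180 s kinetic, then EC80 DA, 180 s kinetic. Ca flux read.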
D2 PAM-1: positively modulates the human D2 dopamine receptor allosterically; HEK293 T-REx D2, calcium flux, EC20 dopamine potentiation; potentiation, % at 10 µM; hit rate 0.34% among 340,000; AID 485347;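 active = potentiation over 3 SD above the plate norm, cut at about 30% in these data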
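Potentiation of an EC20 dopamine calcium response measured kinetically over 180 s, after a preceding 180 s compound-only read flagging agonists. Cells: inducible Hek293 Trex D2 line, 4000/well, cultured overnight at 30 C before dye loading.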
D2 PAM-2: human D2 receptor positive allosteric modulation. potentiation, % (concentration not given with the values). P14416. AID 624464. DiscoveRx D2 beta-arrestin cells, luminescence, 90 min; 100% = 57 uM dopamine signal. hit rate 0.23% among 360,000; in the data active = potentiation above about 50%; inconclusive = mostly about 30% to 49%
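PathHunter beta-arrestin assay in DiscoveRx D2 cells. Compounds were added with an EC20 of dopamine (50 nM final) for 90 min at 37 deg C. Luminescence was read 1 h after detection reagent, with 57 uM dopamine as the EC100 control.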
A number is an active result; i = inactive; ? = inconclusive; nt = no result given; ! = not active in a repeat.

SMILES | D2 ag-1 | D2 ag-2 | D2 antagonist | D2 PAM-1 | D2 PAM-2
Oc1ccc2nnc3c(Br)cnn3c2c1 | 53 | ? | i | i | i
CCOc1cccc2sc(N(CCN(C)C)C(=O)c3ccc(Br)s3)nc12 | i | i | 32.8 | i | i
COC(=O)c1ccc(CN2CCc3ccc(NC(=O)c4ccncc4)cc3C2)cc1 | i | i | 34.6 | i | i
CCOc1ccc(-c2nonc2NC(=O)c2ccc(C)cc2)cc1OCC | i | nt | nt | i | nt
C=C(C)c1cccc(C(C)(C)NC(=O)NC2CCN(Cc3ccccc3)CC2)c1 | i | i | 89 | i | i
CCCCOc1ccc(C(=O)Nc2cccc(-c3nc4cccnc4s3)c2)cc1 | i | nt | nt | i | nt
CCc1ccccc1NC(=O)c1ccc2c(c1)nnn2C1CCCC1 | i | nt | nt | i | nt
CN(C)c1ccc(/C=C2\SC(=S)N(Nc3ncc(C(F)(F)F)cc3Cl)C2=O)cc1 | 45.3 | i | i | i | i
Cc1ccc(S(=O)(=O)NC(=O)c2ccc(Br)o2)c(C)c1 | i | i | 31.5 | i | i
Cc1ccsc1C(=O)NCCc1nnc2ccccn12 | i | i | i | i | i
Cc1cc(NC(=O)CCSc2nc(-c3ccco3)cc(C(F)(F)F)n2)no1 | i | i | i | i | i
Cc1ccccc1C(=O)Nc1ccnn1C1CCN(CCCc2ccccc2)CC1 | i | ? | i | i | i
CCCC(=O)Nc1cc(-c2nc3cccnc3s2)ccc1C | i | nt | nt | i | nt
CCN(CC)CCCNC(=O)Cc1csc2nc(-c3ccc(Cl)cc3)cn12 | i | nt | nt | i | nt
O=C(Cc1ccc(F)cc1)NCCc1csc2nc(-c3ccccc3F)nn12 | nt | nt | nt | i | nt
CCCCN(CC)CCNc1ncnc2onc(-c3ccc(Cl)cc3)c12 | i | nt | nt | i | nt
O=C(NCc1ccc(F)cc1)c1ccc2c(=O)n3c(nc2c1)CCCCC3 | i | i | i | i | i
Cc1c(C(=O)N2CCCCCC2)c(S(=O)(=O)Nc2ccc(OC(F)(F)F)cc2)c(C)n1C | i | nt | nt | i | nt
O=C(NC1CCCCC1)c1cc(-c2ccc(F)cc2)on1 | i | i | i | 39.0 | i
O=[N+]([O-])c1nn(-c2ccccc2)n(O)c1=NCCc1ccccc1 | i | ? | i | i | 160.6
COc1cccc2cc(C(=O)NCc3ccccc3)c(=N)oc12 | i | i | i | i | i
CCSc1nnc(NC(=O)c2csc3c2CCC(C)C3)s1 (centres undefined) | nt | i | nt | nt | i
CN1CCc2ccccc2Cc2[nH]c3ccccc3c2CC1 | i | i | 72 | i | i
COc1ccc(NC(=O)C2=CC(c3ccc(C)cc3)=NS(=O)(=O)N2C)cc1OC | i | i | i | i | i
O=C(c1cncc(Br)c1)N1CCN(S(=O)(=O)c2ccccc2)CC1 | i | i | i | i | i
SMILES | D2 ag-1 | D2 ag-2 | D2 antagonist | D2 PAM-1 | D2 PAM-2
COc1ccc(Br)cc1/C(C)=N/NC1=NCCN1 | i | i | 33 | i | i
COc1ccc(-c2nn(-c3ccccc3C)cc2CNCc2cccnc2)cc1F | i | i | 39.4 | i | i
Cc1ccc(C)c(Nc2c(F)c(F)c(F)c(F)c2C(=O)O)c1 | i | i | i | 32 | i
Cc1ccc(C)n1-c1ccc(C(=O)NC2CCN(Cc3ccccc3)CC2)cc1 | i | i | 85 | i | i
CCCOc1ccc(C(=O)NC2CCSc3ccccc32)cc1 (centres undefined) | i | i | 36.0 | i | i
CC(C)c1cnc2c(c1SCC(=O)c1ccc(Cl)cc1)c(=O)n(C)c(=O)n2C | i | nt | nt | i | nt
COc1ccc2c(c1)C(C)CC(C)(C)N2C(=O)Nc1ccccc1 (centres undefined) | i | i | 54 | i | i
c1ccc(CN(CC2=NCCN2)c2ccccc2)cc1 | i | i | 41! | i | i
COc1ccccc1N=c1oc2cc(O)ccc2cc1C(=O)NCC1CCCO1 (centres undefined) | i | i | 36 | i | i
CN(C(=O)CC(=O)Nc1ccc2nc3n(c(=O)c2c1)CCCCC3)c1ccccc1F | i | nt | nt | i | nt
COc1ccc(NC(=O)c2c(NC(=O)C(F)(F)F)sc3c2CCCCC3)cc1 | i | nt | nt | i | nt
CCc1nc2ccc(C(=O)Nc3cc(-c4ccccc4)ccc3OC)cn2c1N(C=O)CCC(C)C | nt | 134 | nt | nt | i
O=C(N/C(=C/c1ccc(Br)cc1)C(=O)N1CCOCC1)c1ccc(Br)o1 | i | i | i | 86 | i
O=C(Nc1ccc(F)cc1)C1(S(=O)(=O)c2ccc(Cl)cc2)CC1 | i | i | 36.9 | i | i
CCc1ccc(Nc2nc(-c3cc4cccc(OC)c4oc3=O)c(CC)s2)cc1 | i | nt | nt | i | nt
Cc1ccc(C(C)C)c(OCc2nn(CC(=O)c3ccc(Cl)cc3)c3[n+]2CCCCC3)c1 | i | i | 33 | i | i
Cc1ccc(NC(=O)C2CCCN(c3nnc(-n4c(C)ccc4C)s3)C2)c(C)c1 (centres undefined) | i | nt | nt | i | nt
Cc1cccc(C)c1NCc1n[nH]c(=S)n1-c1ccccc1 | i | i | 51 | i | i
O=C(Cc1ccc(F)cc1)NCCS(=O)(=O)N1CCN(c2ccccc2)CC1 | i | ? | 46.0 | i | i
CN(Cc1cnn(C)c1)C(=O)C1CCC(=O)N(Cc2cccc(C(F)(F)F)c2)C1 (centres undefined) | nt | i | nt | nt | i
Nc1[nH]n2c(=O)c3c(nc2c1N=Nc1ccccc1)CCCC3 | i | i | 37.5 | i | i
C[C@@H]1NC(=O)[C@H](CCCN=C(N)N)NC(=O)c2cc([N+](=O)[O-])cc(I)c2OCC[C@@H](C(N)=O)NC1=O | i | nt | 32 | i | nt
CCc1ccc(NC(=O)c2cc(=O)c3ccc(C)c(C)c3o2)cc1 | nt | nt | nt | i | nt
COc1ccc(-c2[nH]c(-c3cccc(OC)c3)nc2SCC(=O)NCc2ccco2)cc1 | i | i | 39 | i | i
Clc1cccc(N2CCN(CCNc3nc4ccccc4n4cnnc34)CC2)c1 | i | i | 42 | i | i
SMILES | D2 ag-1 | D2 ag-2 | D2 antagonist | D2 PAM-1 | D2 PAM-2
CCC(=O)Nc1nc2ccc(NC(=O)c3cc(OC)c(OC)c(OC)c3)cc2s1 | i | i | i | 31.5 | i
Cc1ccccc1-n1c2nc(=O)[nH]c(=O)c-2cc2c(Cl)cccc21 | nt | nt | nt | i | nt
O=C(Cc1cccs1)Nc1ccc(S(=O)(=O)N2CCCCC2)cc1 | i | i | i | i | i
CC(=O)c1c(O)c2ccccc2n(C)c1=O | i | i | i | i | i
O=[N+]([O-])c1cccc(NC(=S)NCCc2ccccc2)c1 | i | i | 79.7 | i | i
Cc1ccc(S(=O)(=O)N(CC(=O)Nc2c(C)cccc2C)c2cccc(Cl)c2)cc1 | i | nt | nt | i | nt
O=C(CCN1C(=O)/C(=C/c2ccc(F)cc2)SC1=S)NC1C=CS(=O)(=O)C1 (centres undefined) | i | i | i | 56 | i

Bioassay records from PubChem BioAssay.
